From PubChem BioAssay (NCI)
Values joined by “and” are separate entries in the source; they are usually repeats but may differ in a detail not shown here. Identical values can stand only once. The panel holds about 83,000 compounds, 20% with a hit somewhere; the sample as a whole holds those more often.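 Method: cells in 96-well plates; compound added at one concentration; 48 h incubation; percent growth measured; values under 10 scored active.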 Active and inactive are the calls of the source.

What follows are compounds tested on UACC-62 melanoma (assay: NCI-60 one-dose screen, 48 h (100 = growth as untreated, 0 = no growth, -100 = all killed)). Settings: 10 µM unless noted.
In the case of `O=C(Nc1cccc(NC(=O)C(=O)C2CCC3=C(Sc4ccccc4N3)C2=O)n1)C(=O)C1CCC2=C(Sc3ccccc3N2)C1=O` (stereo not drawn), the growth is reported as 50.7% [100 µM] (inactive) and -46.3% [100 µM] (active). `CNC(=S)c1nnsc1N` was tested, and the growth was 70.7% [100 µM] (inactive) and -2.69% [100 µM] (active). For `Cc1ccc(/C=C2/N=C(N/N=C\c3ccccc3)NC2=O)cc1`, the growth was 28.2% [100 µM] (inactive) and 56.4% [100 µM] (inactive).
